From PubChem BioAssay AID1347056 (Sanford-Burnham Center for Chemical Genomics, 2019)
About 3,600 (1%) of roughly 360,000 compounds were called active.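 The calls were made as follows: active = compounds whose plate-normalised and pattern-corrected inhibition of the luciferase reporter signal at the single screening dose is 50% or more; inactive = the rest.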 Many of the other results were omitted from the sample, so actives are more common in it than they were.

test: inhibitors of TROY-driven NF-kB signaling, primary screen, Q293 LMP1-TROYcd cells, NF-kB luciferase, uHTS (AID 1347056); settings: Q293 LMP1-TROYcd NF-kB luciferase reporter, 4 h; at 10 µM; stronger effect = higher value

inhibition, active:
COc1ccc(-c2nn(-c3ccccc3)cc2/C=C2/SC(=S)N(CCCC(=O)O)C2=O)c(C)c1 58%
COc1ccc(-n2nnnc2-c2nc3ccccc3s2)cc1 73%
O=C(NC(=S)Nc1ccccc1C(=O)O)c1ccc(-c2ccc(Br)cc2)o1 79.8%
COc1cccc2c(C)c(C(=O)O)[nH]c12 74.3%
COc1ccc(-c2c(C)cc3oc(=O)cc(-c4ccccc4)c3c2C)cc1C=O 50.3%
CSc1ncnc2c1ncn2CC(=O)C1CCC2C3CCC4=CC(=O)CCC4(C)C3CCC12C (configuration not stated) 76.2%
COc1ccc(Br)cc1/C=N/Nc1ccc(S(=O)(=O)Nc2ccccc2C(=O)O)cc1[N+](=O)[O-] 58%
COc1ccccc1-n1nnnc1S(=O)(=O)Cc1ccc(Cl)cc1 68.3%
CC(=O)Nc1cccc(C(=O)OCC(=O)c2ccc3c(c2)OCO3)c1 64.7%
COc1cccc2cc(C(N)=O)/c(=N\NC(=O)c3ccccc3)oc12 73.1%
C=CCN1CCN(C(=O)CCCc2ccccc2)CC1 73.6%

inhibition, inactive:
COC(=O)C1=C(C(=O)OC)[C@@H]2N(C)c3ccccc3[C@@]23C[C@@H](C(=O)OC)N(C(=O)c2ccco2)C3=N1 7.75%
Cc1ccc(NC(=O)Cc2nnc(SCC(=O)Nc3nncs3)n2C)cc1 -1.88%
CCOC(=O)C(C)n1nc(-c2ccccc2)c2ccccc2c1=O (configuration not stated) 7.19%
O=C(NCCc1ccccn1)c1cc(-c2ccc(Cl)cc2)nc2ccccc12 15.8%
NS(=O)(=O)c1cccc(NC(=O)COC(=O)c2cc([N+](=O)[O-])ccc2N2CCCC2)c1 -3.22%
Cc1cc(=O)oc2c(C)c(OCC(=O)NCCc3ccc(S(N)(=O)=O)cc3)ccc12 -2.4%
CC12CCC(=O)C=C1CCC1C2C(O)CC2(C)C1CCC2(O)C(O)CO (configuration not stated) 1.9%
CSc1ccccc1C(=O)Nc1cccc(C(C)=O)c1 8.76%
CSc1ncccc1C(=O)Nc1ccc2c(c1)OCO2 -13.6%
CN(CCO)c1ccc(/C=N/Nc2nncc3ccccc23)cc1 -22.8%
O=C(NCc1ccccc1)c1onc(CSc2ccncc2)c1C(=O)NCc1ccccc1 -21.8%
CC(=O)C1=C(O)C(=O)N(c2ccc(Br)cc2)C1c1ccc([N+](=O)[O-])cc1 (configuration not stated) -18.5%
Cc1ccnc(NC(=O)c2ccc(Cl)c([N+](=O)[O-])c2)c1 -25.6%
Cc1cc(Nc2cccc(C)c2C)n2ncnc2n1 3.52%
CN1CCN(c2ccncc2S(=O)(=O)N2CCCC2)CC1 -13.2%
COc1ccc(S(=O)(=O)N2C[C@H]3CON(C)[C@H]3C[C@H]2c2cccc(Br)c2)cc1 0.2%
O=C(Cc1ccccc1)N1CCN(S(=O)(=O)c2ccc([N+](=O)[O-])cc2)CC1 -0.47%
Cc1ccc2c(C)c(C(=O)N3CCN(c4ccncc4)CC3)oc2c1C 5.65%
Cc1ccc(NC(=O)C2CCCN(S(=O)(=O)c3c(C)noc3C)C2)c(C)c1 (configuration not stated) -7.46%
CCOC(=O)Cc1c(C)nc2c(C#N)c(C)nn2c1C 10.1%
Cc1ccccc1NC(=O)C1CCCN(C(=O)NCc2ccccc2)C1 (configuration not stated) -8.74%
COc1ccc(-c2nn(-c3ccccc3)cc2CN2CCCO2)c(F)c1 -17.1%
COc1cccc(-c2cnc3c(NC(C)=O)cc(-c4cccc(NC(C)=O)c4)cn23)c1 12.8%
O=C1N[C@H](Cc2c[nH]c3ccccc23)COC(=O)[C@H](Cc2ccc(F)cc2)C/C=C\C[C@H]1CC(=O)N(CCO)Cc1ccccc1 19%
O=c1oc2ccccc2c(=O)c2ccccc12 4.31%
OCCNCCOc1ccc(Cl)c(Cl)c1 10.3%
C/C(=N\NS(=O)(=O)c1ccc(Cl)cc1)c1ccc(NC(=O)c2ccco2)cc1 -42.5%
N#Cc1ccccc1NC(=O)COc1c(Br)cc(Br)c2cccnc12 4.34%
CC(=O)c1cc(NC(=O)c2ccccc2)c(=O)oc1/C=C/N(C)C 7.35%
COc1cccc(NC(=O)COC(=O)c2ccc3ccccc3n2)c1 -23.3%
COC(=O)c1scc(C)c1NC(=O)CSc1ccc(Cl)cc1 -6.59%
O=C(Nc1ccccc1F)c1ccc(Cn2cc(Br)cn2)cc1 -34.2%
CC(C)(C)C(=O)Nc1ccc(C(=O)N/N=C/c2ccccc2OC(=O)c2ccc(Cl)cc2Cl)cc1 -17%
CN(CC(=O)NC1CCCC1)S(=O)(=O)c1cnc[nH]1 7.95%
CS(=O)(=O)N(CC(=O)N1CCN(Cc2ccccc2)CC1)c1ccc2c(c1)OCCO2 19.4%
CC(NC(=O)COC(=O)c1ccc(Cl)cc1O)c1ccc(F)cc1 (configuration not stated) 4.75%
CC1O[C@H](OC2C(COC3OC(CO)C(O)[C@H](O)C3O)OC(OC3CC[C@]4(C)C(CC[C@@]5(C)[C@@H]4C=C[C@]46OC[C@@]7(CCC(C)(C)C[C@H]74)C(O)C[C@@]56C)C3(C)C)C(O)C2O)C(O)C(O)C1O (some centres not stated) -9.36%
COCCn1c(C)cc(C(=O)COC(=O)CNC(=O)c2ccco2)c1C -1.63%
O=C(Nc1nnc(C2CC2)s1)C1=NN(C2CCS(=O)(=O)C2)C(=O)CC1 (configuration not stated) -9.87%
O=C(CNC(=O)c1ccccc1)NCC(=O)OCc1ccc(Cl)cc1 17.5%
CC(CNc1ccc([N+](=O)[O-])c2cccnc12)Nc1c([N+](=O)[O-])cc(C(F)(F)F)cc1[N+](=O)[O-] (configuration not stated) 9.66%
CCOC(=O)C1(C)CCCN(C(=O)c2ccc(F)c(Cl)c2)C1 (configuration not stated) 2.88%
C/C(CC(=O)N1CCN(C=O)CC1)=N\NC(=O)c1ccc(Br)cc1 -8.44%
Cc1cc(C(=O)CSc2nc(N)cc(=O)[nH]2)c(C)n1-c1cccc(F)c1 -1.75%
Cc1ccc(S(=O)(=O)N2CCCCC2)cc1NC(=O)CCNC(=O)c1ccccc1 -24.1%
NC1=NC(=O)S/C1=C\c1ccc(O)cc1 -17.8%
